Each sequence was assayed on PPARg:RXRa DBDmut IVT, anti-RXR (DBD mutation: RXRa K156A/R161A, NR concentration 270 nM, RXRa partner concentration 90 nM) (assay: PBM binding z-score (relative to random genomic background probes); higher = stronger binding; sequences stand for … in GC…GCGATTGACAGCGTAGAATGAAGG).
Summary of the method: (§1)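 Each nuclear receptor dimer, without ligand, was incubated for 1 h on custom Agilent 4×180K protein-binding microarrays. Binding was detected with antibodies against each partner (one per run), and scanned fluorescence was regression-normalized. The binding z-scores are referenced to random human genomic background probes.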

| Sequence | PBM binding z-score |
| --- | --- |
| AGTCAAATTTCACTAGGTAACGTAAGATTCAGCT | 1.53 |
| CGAACTAGGTCAGAACAGGACAGTTAAGGATGAT | 7 |
| GATACAGAGTCAGCTAGAGGCCAGAGTATGGAAA | -0.664 |
| CCCCGGAGGACAGAAGGTCAGAGCTGTCCGCTTT | -0.634 |
| AGTCCAAGTTCACTAGGTAACGTAAGATTCAGCT | 2.21 |
| CGTCAAAGCTCAACTAAGGTAACGTAAAGCACGC | 0.431 |
| TTACGAAGGTGAAAGGTCGTTGATGCACGCCTTG | 2.05 |
| CATACAGGGTCCGCTAGGCCAGAGTAGGGACGGC | -1.42 |
| CCTACTGGGCCATTCAGAGGTCATTGATCATATG | 4.59 |
| ATCGAATGGTCGAAGGTGAGTATACCCACCCGAA | -0.883 |
| TAGCCTAGGACATGCGGGCCAGTATAGTGTCGGC | -0.985 |
| GCTGCTAGGTCAGGATGGTCAGCTAACGGGTACG | 2.74 |
| CCTCGGAGGACAGAAGGTCAGATCTGTCCGCTTT | 0.207 |
| ATCTCTAGGTAAAGTTCATTGAAAGATCGATAGA | 2.31 |
| CAGCCTAGGTGAGGGCCAGTATAGGAGGAACGTT | 0.681 |
| GCTGCTAGGTCAGGTTGGTCAACTAACGGGTACG | 3.05 |
| CGTCGGAGGACAACAGGAGGTCAGAGCTGCCAGA | 0.202 |

The sequences below were run on PPARg:RXRa IVT, anti-PPARg (NR concentration 270 nM, RXRa partner concentration 90 nM) in the same assay as above.
Summary of the method: as §1

| Sequence | PBM binding z-score |
| --- | --- |
| CAAGCTAGGTCAAGAGGTCAAAGTCCGCTTCCCG | 5.5 |
| TTACCAAGGTGAAAGGTCGTTGAGGCACGCCTTG | 5.16 |
| CCTGCTAGGTCTATGGTCAGCTAAAGCAGCTCGC | -0.225 |
| AGTCATAGTTCACTAGGTAACGTAAGATTCAGCT | 3.43 |
| ACTAGTTGGTAAGCTGAGGTCACACACAATTCGG | 1.93 |
| GCTGCTAGGTCAGGTTGGTCGGCTAACGGGTACG | 1.97 |
| CCTACTGGGCCAAGGTCTTTGATCAGTCAAAGCA | 3.33 |
| ATATGAAGGTTATCGGGTCATTCAGTTTGCGCAT | 4.42 |
| GCTGCTAGGTCAGGTTGGTCTGCTAACGGGTACG | 2.35 |
| CTCGAAAGGTCGGTTGAGGTGAGTAAACGGATAA | 0.901 |
| CGTCGGAGGACAGAAGGTCAGAGCTGTCCGCTTT | 0.25 |
| AGTCAAAGTTCACGAGGTAACGTAAGATTCAGCT | 4.03 |
| ATATGTAGCTTAAGGGTCATTCAGGTTGGTTCGC | 2.21 |
| CCGACTGGGCCATTCAGAGGTCATTGATCATATG | 2.53 |
| ATCTCTAGGTAAAGTTCAGCGAAAGATCGATAGA | 2.5 |
| CGTCCAAGGTCAGCAGGTCACTGAAAGCGACGTG | 4.56 |
| TAGCCTAGGTCAGATCGGGGCAGTATACGCTATA | 1.66 |
| CGTCCAAGGTCAACAGGTCAGTGAAAGCGACGTG | 4.5 |
| CGTCAAAGTTCAACTAAGTTAACGTAAAGCACGC | 1.89 |
| TCTAGGAGGACACGAAGGTCAGAGCTTTCCAGAG | 1.99 |
| AGTCAAAGTTCACGACGAGGTAACGTAAAGCACG | 3.83 |
| CAAACTAGGTCACGAAAGGTCAACGTCGAATGAC | 9.17 |
| AGTCAAATTTCACTAGGTAACGTAAGATTCAGCT | 2.38 |
| CGAACTAGGTCAGAACAGGACAGTTAAGGATGAT | 7.32 |
| GATACAGAGTCAGCTAGAGGCCAGAGTATGGAAA | -0.657 |
| CCCCGGAGGACAGAAGGTCAGAGCTGTCCGCTTT | -0.0521 |
| AGTCCAAGTTCACTAGGTAACGTAAGATTCAGCT | 3.58 |
| CGTCAAAGCTCAACTAAGGTAACGTAAAGCACGC | -0.398 |
| TTACGAAGGTGAAAGGTCGTTGATGCACGCCTTG | 4.53 |
| CATACAGGGTCCGCTAGGCCAGAGTAGGGACGGC | -0.128 |
